# From ChEMBL document CHEMBL1961873, “Compounds: GSK PKIS; Assays: Nanosyn kinase panel” (2012)
# Target: Casein kinase I isoform gamma-2 (Homo sapiens) (UniProt P78368)
# Conditions: at 1 µM
# Chain of Casein kinase I isoform gamma-2 (Homo sapiens) (P78368 whole entry, looked up, canonical isoform): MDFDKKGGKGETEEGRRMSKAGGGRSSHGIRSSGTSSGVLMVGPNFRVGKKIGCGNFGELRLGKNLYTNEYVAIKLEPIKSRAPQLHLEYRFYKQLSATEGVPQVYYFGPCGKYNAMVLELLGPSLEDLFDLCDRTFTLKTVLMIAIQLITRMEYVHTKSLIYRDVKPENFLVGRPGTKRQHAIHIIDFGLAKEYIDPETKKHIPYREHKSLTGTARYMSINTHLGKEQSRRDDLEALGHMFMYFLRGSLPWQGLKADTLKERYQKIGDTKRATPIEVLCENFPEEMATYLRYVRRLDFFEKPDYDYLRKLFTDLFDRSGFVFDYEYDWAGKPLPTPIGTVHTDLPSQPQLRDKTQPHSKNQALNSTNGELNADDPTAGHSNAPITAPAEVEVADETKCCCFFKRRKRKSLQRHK
row,SMILES,inhibition [%]
1,CC1=C(C(=O)Nc2cc(Cl)c3[nH]ncc3c2)C(c2ccc(C(F)(F)F)cc2)CC(=O)N1 (centres undefined),3.61
2,c1cc(-c2cnn3nc(N4CCOCC4)ccc23)nc(NC2CC2)n1,10.4
3,CC(C)COC(=O)c1ccc2c(c1)/C(=C/Nc1ccc(S(N)(=O)=O)cc1)C(=O)N2,14.2
4,Fc1ccc(-c2cc(-c3c[nH]nc3-c3ccccn3)ccn2)cc1,6.19
5,COC(=O)c1sc(-n2cnc3cc(OC)c(OC)cc32)cc1OCc1ccccc1C(F)(F)F,4.73
6,Nc1ncc(-c2cccc(S(N)(=O)=O)c2)c2scc(-c3ccc(F)c(Cl)c3)c12,3.79
7,Fc1ccc(-c2nn3ncccc3c2-c2ccnc(Nc3ccc4c(c3)OCCO4)n2)cc1,61.6
8,COc1cc(Nc2nccc(Nc3ccc4c(C)n[nH]c4c3)n2)cc(OC)c1OC,9.2
9,O=C(O[C@H]1CN[C@H](C#Cc2cc3ncnc(Nc4ccc(Cc5ccccc5)cc4)c3s2)C1)N1CCOCC1,2.93
10,Nc1nc(-c2ccc(F)cc2)c(-c2ccc3ncccc3n2)s1,8.8
11,COc1ccc(-c2nn3ncccc3c2-c2ccnc(Nc3ccc4c(c3)OCCO4)n2)cc1,3.08
12,CNC(=O)c1cncc(/C=C/c2ccccc2Cl)c1,-0.77
13,CCn1c(-c2nonc2N)nc2ccccc21,2.97
14,N#Cc1c(NC(=O)CN2CCOCC2)sc2c1CCCC2,6.04
15,NS(=O)(=O)c1ccc(N/N=C2\C(=O)Nc3ccc4ncccc4c32)cc1,7.05
16,Nc1nc(-c2cccc(Cl)c2)c(-c2ccc3ncccc3n2)s1,13.7
17,c1ccc(-c2nc3n(c2-c2ccc4c(c2)OCO4)CCC3)nc1,1.81

row,SMILES,inhibition [%]
1,Cc1ccc(O)cc1Nc1ccnc2cc(-c3ccccn3)ccc12,6.53
2,NS(=O)(=O)c1ccc(Nc2ncc(-c3ccccc3)o2)cc1,4.34
3,COc1cccc(-n2ncc3c(N/N=C/c4ccc(F)cc4)ncnc32)c1,4.65
4,CCc1nn2ncccc2c1-c1ccnc(NC2CC2)n1,2.18
5,COc1ccc(CNC(=O)c2ccc(-c3cc(-c4nnc(C)o4)ccc3C)cc2)cc1,0.62
6,CCCN(CCS(C)(=O)=O)Cc1ccc(-c2ccc3ncnc(Nc4ccc(OCc5cccc(F)c5)c(Cl)c4)c3c2)o1,3.18
7,Cc1ccc2c(-c3ccnc(Nc4ccccc4)n3)c(-c3ccc(F)cc3)nn2n1,36.6
8,COc1cc(/C=N/Nc2ncnc3[nH]ncc23)ccc1O,25.1
9,FC(F)(F)c1cccc(-c2nn3ncccc3c2-c2ccnc(Nc3ccc4c(c3)OCCO4)n2)c1,3.28
10,O=S(=O)(CCNCc1ccc(-c2ccc3ncnc(Nc4ccc(OCc5cccc(F)c5)c(Cl)c4)c3c2)o1)c1ccccc1,5.75
11,CCn1c(-c2nonc2N)nc2c(C#CC(C)(C)O)ncc(OC3CCNCC3)c21,3.98
12,COc1ccc2c(-c3ccnc(Nc4cccc(OC(F)(F)F)c4)n3)cnn2n1,7.44
13,CC(C)(CO)CNC(=O)c1ccc2c(c1)/C(=N/Nc1ccc(S(N)(=O)=O)cc1)C(=O)N2,3.6
14,NC(=O)c1sc(-n2cnc3ccc(C(F)(F)F)cc32)cc1OCc1ccccc1Br,4.58
15,COC(=O)Nc1nc2ccc(Oc3ccc(NC(=O)Nc4cccc(Cl)c4)cc3)cc2[nH]1,1.64
16,CS(=O)(=O)CCNCc1ccc(-c2ccc3ncnc(Nc4ccc(OCc5ccccc5)c(C(F)(F)F)c4)c3c2)o1,4.2
17,COc1ccc2[nH]c3c4[nH]c5ccc(OC)cc5c4c4c(c3c2c1)C(=O)NC4=O,3.1
